Gal4-VP16 FLuc: VP16 counterscreen qHTS for inhibitors of ROR gamma transcriptional activity. Drosophila S2 Gal4-VP16 UAS-luciferase, luminescence, 20 h. 3.5% of 310,000 active. AID 2546, 2010. Potency, µM (doses to about 53.6 µM), inactives show at the highest dose activity, negative = inhibition, usual class: inhibitors;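 also: Gal4-VP16 expression switched on by copper sulfate through the metallothionein promoter; % is scaled to controls: 0 for no effect and ±100 for the full control effect; nearly all actives have a fitted effect of over 50% in size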
Integrin act MD: qHTS for Activators of Integrin-Mediated Alleviation for Muscular Dystrophy. alpha7betagal myoblasts, beta-gal FDG fluorescence, 48 h. Potency, µM (titrated, usually from 38.3 µM), for inactives: top-dose activation, actives largely listed as activators. 0.064% of 350,000 active. AID 624291, 2012;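 also: 100% = response of the positive control SU9516; nearly all actives have a fitted effect of over 60% in size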
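Alpha7betagal+/- myoblasts (passage 13) were plated 16-24 hr, then exposed to compounds (1:260 dilution of DMSO stock) for 48 hours at 37C. After MPER lysis, β-galactosidase reporter activity was read as FDG fluorescence (ex 480/em 540) after 30 minutes.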
BCR signal inh: qHTS Assay to Find Inhibitors of Chronic Active B-Cell Receptor Signaling; ABC-DLBCL IkBa-CBG/CBR reporter, luminescence ratio, 4 h; Potency, µM (titrated, usually from 46.1 µM), inactives show at the highest dose activity change, negative = inhibition, usual class: inhibitors; 0.05% of 340,000 active; AID 493014, 2011; active = well fitted inhibition curve with a large enough effect in the signal ratio, with a control signal flat, not every such curve was filed as active; inconclusive = small, poorly fitted or top-dose-only effect, or effect the other way, or a change in a side signal; the % refers to the signal ratio;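 also: plate controls were basal doxycycline-induced cells for no effect and cells given 10 µM MG132 for full effect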
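Concentration-response series (up to 46 uM) were applied to TMD8 dual-reporter cells for 4 h at 37C with doxycycline. Green/red ratio, after filter-overlap correction, defined %Activity; red signal alone was normalised to basal cells and zero luminescence.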
RORg inh: qHTS for inhibitors of ROR gamma transcriptional activity; Nuclear receptor ROR-gamma (Mus musculus), P51450; Drosophila S2 Gal4-RORgamma UAS-luciferase reporter, 20 h; Potency, µM (series often up to 53.6 µM), without a hit: at the top dose activity change, negative = inhibition, hits mostly inhibitors; 5.4% of 310,000 active; AID 2551, 2010; also: % is scaled to controls: 0 for no effect and ±100 for the full control effect; nearly all actives have a fitted effect of over 60% in size
Target sequence (P51450 whole entry, looked up, the tested form may be a part): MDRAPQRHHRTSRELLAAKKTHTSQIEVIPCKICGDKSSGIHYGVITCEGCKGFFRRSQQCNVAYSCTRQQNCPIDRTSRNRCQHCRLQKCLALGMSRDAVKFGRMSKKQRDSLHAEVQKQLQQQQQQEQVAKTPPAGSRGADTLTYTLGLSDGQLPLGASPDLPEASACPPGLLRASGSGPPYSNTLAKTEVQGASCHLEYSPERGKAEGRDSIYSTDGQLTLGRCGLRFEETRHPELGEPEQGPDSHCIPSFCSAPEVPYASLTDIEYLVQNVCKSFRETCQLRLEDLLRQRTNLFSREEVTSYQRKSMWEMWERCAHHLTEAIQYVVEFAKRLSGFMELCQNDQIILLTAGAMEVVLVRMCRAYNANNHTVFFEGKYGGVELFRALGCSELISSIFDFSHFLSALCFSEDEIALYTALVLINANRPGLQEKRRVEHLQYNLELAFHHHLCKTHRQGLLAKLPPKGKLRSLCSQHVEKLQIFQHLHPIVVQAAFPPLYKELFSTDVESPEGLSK
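Drosophila S2 cells stably expressing Gal4-DBD/mouse RORγ fusion under metallothionein promoter plus UAS-luciferase; compound 1 h, then 700 uM CuSO4 induction for 20 h at ambient temperature; inhibition read as reduced luminescence.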
uPA surface inh: qHTS for Inhibitors of Cell Surface uPA Generation | cell surface uPA generation assay, qHTS | Potency, µM (doses to about 38.3 µM), without a hit: at the highest dose activity change, negative = inhibition, hits mostly inhibitors | 0.31% of 330,000 active | AID 540303, 2011; active = well fitted inhibition curve with a large enough effect; inconclusive = small, poorly fitted or top-dose-only effect; inactive = no such curve, though single readings can be large or run the other way; tested in mouse RAW 264.7 cells; also: % is scaled to controls: 0 for no effect and ±100 for the full control effect; nearly all actives have a fitted effect of over 55% in size
Mito fusion yeast: qHTS Assay for Small Molecule Inhibitors of Mitochondrial Division or Activators of Mitochondrial Fusion. Potency, µM (doses to about 46.1 µM), for inactives: at the highest dose growth rescue (activation), usual class: activators. AID 485298, 2010. S. cerevisiae fusion-defective mutant growth rescue, CellTiterGlo 48 h. 0.23% of 320,000 active; also: % of control where 0% means no effect; nearly all actives have a fitted effect of over 45% in size
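Temperature-sensitive fusion-defective S. cerevisiae (e.g. fzo1-1, mgm1-5) were grown with compound in YPEG medium (3% ethanol, 3% glycerol) for 48 hours at 37C. Growth rescue was measured as viability by CellTiterGlo luminescence after 10 minutes at ambient.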
* hit, by the source's call; ? = inconclusive; . = not tested or not shown; ! = not confirmed by another sample; [ ] = remark or other dose. This is a sample that favours compounds with a hit; in the whole collection about 5.5% have one here. Unless noted, calls follow the shape of the dose curve; as a rule, active = well fitted curve in the direction sought with a large enough effect; inconclusive = small, poorly fitted or top-dose-only effect, or another doubt; inactive = no such curve, though single readings can be large; an effect the other way counts as inactive or inconclusive. Potency is read from the fitted curve at half-maximal effect.

SMILES | Gal4-VP16 FLuc | Integrin act MD | BCR signal inh | RORg inh | uPA surface inh | Mito fusion yeast
Cc1ccc(NC(=O)C2CC(=O)N(CCc3ccccc3)C2)c(C)c1 (stereo not given) | 3.6%[10 µM] | 8.4% | -0.1% | 6.9% | 3.7% | -10.8%
CC(C)CCCC(C)NC(C)C (stereo not given) | -3.0% | . | . | -5.6% | . | .
CCCCOc1ncnc2c1[nH]c1ccc(OCC)cc12 | 4.7% | -7.6% | ? | 1.5% | . | -3.9%
Oc1cccc2ccc(Nc3ccccn3)nc12 | 2.3% | -20.1%[7.66 µM] | ? | 12.3% | -9.7% | -3.5%
COc1ccc(NC(=O)CN(C)S(=O)(=O)c2ccc3nc(C)sc3c2)cc1 | . | . | -4.5% | . | . | -6.5%
Cc1ccc(C(=O)NC(=S)Nc2cc(C(F)(F)F)ccc2Cl)cc1 | -16.7% | 16.4% | 10.9% | 10µM* | 5.5% | -1.6%
Cc1ccc(NC(=O)c2ccc(COc3ccccc3[N+](=O)[O-])o2)nc1 | . | -2.9% | ? | . | ? | 11.9%
COc1ccc(C(=O)Nc2cccc(C(=O)N/N=C/c3ccc(OC)cc3OC)c2)cc1 | 14.1µM* | -1.6% | ? | 10µM* | -13.4% | -2.6%
CCc1ccccc1NC(=S)N(CCN(C)C)Cc1cccs1 | 2.4%[10 µM] | 18.0% | -4.8% | 11.2µM* | 0.0% | 10.6%
CC1=CC(C)(C)N2C(=O)C3(C(C#N)=C(N)Oc4cc(O)ccc43)c3c(C)c(C)cc1c32 (stereo not given) | -12.0% | -10.2%[7.66 µM] | ? | 2.82µM* | . | 6.1%
CC1=NN(C(N)=S)C(=O)C1N=Nc1c(Cl)cc([N+](=O)[O-])cc1Cl (stereo not given) | 1.58µM* | 10.9% | ? | 0.355µM* | -6.1% | -10.9%
NC(=S)N/N=C/c1ccccc1OCCSc1ccc(Cl)cc1 | 28.2µM* | -55.0% | -8.4% | ? | -6.4% | 18.4%
Nc1cccnc1Sc1ccc([N+](=O)[O-])cn1 | ? | -1.6% | 0.7% | 3.98µM* | -0.9% | -0.9%
CC1=NN(C(N)=S)C(=O)C1N=Nc1cccc(Cl)c1 (stereo not given) | 2µM* | -5.1% | ? | 0.794µM* | -5.6% | 10.8%
COc1ccc2nc(C)cc(SCC(=O)N/N=C/c3ccccc3)c2c1 | 9.9% | -39.7% | -1.4% | -4.9%[10 µM] | 0.0% | -11.0%
Oc1ccc(-c2nc3ccccc3s2)cc1 | ? | 3.7% | ? | ? | 6.31µM* | 7.4%
Brc1cccc(CNc2nc3ccccc3n2CCN2CCCCC2)c1 | -19.7% | 5.9% | ? | 4.47µM* | ? | -6.2%
O=P(c1ccccc1)(c1ccccc1)C(c1ccco1)N1CCOCC1 (stereo not given) | 4.8% | 32.6% | 6.6% | 2.24µM* | -6.8% | 1.4%
CC(C)N(Cc1ccccc1)C(=O)CC(=O)N(Cc1ccccc1)C(C)C | 3.6% | -26.8% | 4.3% | -16.0% | 3.7% | 13.6%
CC(C)(C)c1ccccc1NC(=O)N1CCNC(=O)C1CC(=O)Nc1ccc(F)cc1 (stereo not given) | -3.3% | ? | 0.4% | -1.5% | 2.3% | -1.5%
COc1cc2c(cc1OC)C1O[C@](CCCCN3C(=O)c4ccccc4C3=O)(C2)Oc2cc(C)n(Cc3ccccc3)c(=O)c21 | ? | . | ? | -23.0%[10 µM] | . | -0.5%[9.22 µM]
Fc1ccccc1-c1ccc(/C=N/Nc2nc3ccccc3[nH]2)o1 | 3.55µM* | -34.6% | 23.1µM* | 3.16µM* | 3.98µM* | -2.9%
O=C(N/N=C/c1cccs1)/C(=C/c1ccccc1)NC(=O)c1ccccc1 | ? | -14.0% | -1.8% | 11.2µM* | -28.8% | -2.8%
COc1ccccc1/C=N/NC(=O)CSc1cc(C)nc2ccccc12 | -14.1% | -6.4% | 17.4% | 11.2µM* | -14.1% | -6.3%
c1ccc2c(c1)Cc1cc3ccccc3nc1-2 | ? | -0.6% | ? | 11.2µM*! | -8.5% | -23.2%
SMILES | Gal4-VP16 FLuc | Integrin act MD | BCR signal inh | RORg inh | uPA surface inh | Mito fusion yeast
O=C1c2ccccc2C(=O)N1Cc1cnc(N2CCN(c3ccccc3)CC2)s1 | 1.1% | 15.1% | 3.5% | -0.9% | -8.7% | 16.6%
COc1ccc(-c2noc(CCC(=O)Nc3cccnc3)n2)cc1 | -11.0% | 2.4% | 15.8% | ? | 9.0% | 6.4%
Cc1c2oc3c(C)ccc(C(=O)N[C@@H]4C(=O)N[C@H](C(C)C)C(=O)N5CCC[C@H]5C(=O)N(C)CC(=O)N(C)[C@@H](C(C)C)C(=O)O[C@@H]4C)c3nc-2c(C(=O)N[C@@H]2C(=O)N[C@H](C(C)C)C(=O)N3CCC[C@H]3C(=O)N(C)CC(=O)N(C)[C@@H](C(C)C)C(=O)O[C@@H]2C)c(N)c1=O | 20µM*! | . | . | 0.0224µM* | . | .
S=C(NCC1CCCO1)Nc1ccccc1 (stereo not given) | -3.1% | 0.6% | 4.6% | 11.2µM* | -4.4% | -1.6%
CCC(C)c1ccc(C2C3=C(Nc4nc(N)[nH]c(=O)c42)c2ccccc2C3=O)cc1 (stereo not given) | ? | 0.5% | 4.4% | 12.6µM* | 0.7% | 2.4%
COc1ccc(C(=O)NC(=S)NCc2ccccc2)cc1 | 22.4µM* | -16.5% | 8.0% | 7.08µM* | 9.1% | -7.0%
Oc1c(CN2CCc3ccccc3C2)cc(Cl)c2cccnc12 | 1.12µM* | -37.2% | ? | 0.794µM* | ? | 5.4%

Compound activity (PubChem)
